# Source: PubChem BioAssay (NCATS)
# Results filed as inconclusive are left out. A call without a number means that no potency is given here. The source made the active and inactive calls. Unless noted, calls come from the whole dose curve; as a rule, active = well fitted curve in the direction sought with a large enough effect; inconclusive = small, poorly fitted or top-dose-only effect, or another doubt; inactive = no such curve, though single readings can be large; an effect the other way counts as inactive or inconclusive.
# Assays:
# [1] = P-glycoprotein substrates identified in KB-3-1 adenocarcinoma cell line, qHTS therapeutic library screen (AID 1346986);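 note: potency is the fitted concentration of half-maximal effect; potency is for cytotoxicity meaning loss of cell viability; nearly all actives have a fitted effect of over 60% in size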
# In short: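 Viability read by CellTiter-Glo after 72 h compound exposure in dose-response of KB-3-1 and KB-8-5-11 (P-gp-high) cells. Hits needed AC50 < 10 uM, >50% maximum response and curve class -1.1 to -2.4. Cherry-picks retested ± tariquidar, including pcDNA/MDR-19 HEK-293 pair.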
# [2] = P-glycoprotein substrates identified in KB-8-5-11 adenocarcinoma cell line, qHTS therapeutic library screen (AID 1346987); note: nearly all actives have a fitted effect of over 65% in size; note: potency is the fitted concentration of half-maximal effect
# In short: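 Compounds are pinned in dose-response onto KB-8-5-11 cells (500 cells/well, colchicine-free medium) and left 72 h at 37 degree C. CellTiter-Glo luminescence then yields AC50 values.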
# [3] = Primary qHTS for inhibitors of nuclear receptor binding SET domain protein 2 (NSD2) in an RCH-ACV wild type WT cells (2C) (AID 1645877); note: nearly all actives have a fitted effect of over 70% in size; note: potency is the fitted concentration of half-maximal effect
# [4] = molecular target: Glutathione peroxidase 1 (Homo sapiens) (UniProt P07203); experiment: Primary qHTS Assay for Inhibitors of Recombinant Selenoprotein Glutathione Peroxidase 1 (GPX1) (AID 1845191); note: nearly all actives have a fitted effect of over 65% in size
# In short: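 NADPH consumption tracked by fluorescence at 340/450 nm between t=0 and t=15 min, room temperature. Final mix: 10 nM GPX1, 100 nM glutathione reductase, 1 mM GSH, 0.5 mM NADPH, 0.5 mM cumene hydroperoxide, 0.01% BSA; 30 min compound–enzyme preincubation.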
# [5] = Primary qHTS for inhibitors of nuclear receptor binding SET domain protein 2 (NSD2) in an isogenic RCH-ACV NSD2 p.E1099K mutant (9B) (AID 1645876); note: nearly all actives have a fitted effect of over 70% in size; note: potency is the fitted concentration of half-maximal effect
# [6] = molecular target: Catechol O-methyltransferase (Homo sapiens) (UniProt P21964); experiment: Confirmatory Screen for Target Class Profiling of Small Molecule Inhibitors of Methyltransferases (AID 1745852; calls by dose curve); settings: MTase-Glo luminescence, SAH detection, recombinant enzyme; measured here: COMT max response; stronger effect = lower value
# [7] = molecular target: Guanidinoacetate N-methyltransferase (Homo sapiens) (UniProt Q14353); experiment: as above; settings: activity change, negative = inhibition: at 57.3 µM (top of the series) unless noted
# [8] = molecular target: Nicotinamide N-methyltransferase (Homo sapiens) (UniProt P40261); experiment: as above; settings: MTase-Glo luminescence, SAH detection, recombinant enzyme; measured here: NNMT max response; stronger effect = lower value
# [9] = molecular target: Phenylethanolamine N-methyltransferase (Homo sapiens) (UniProt P11086); experiment: as above; settings: MTase-Glo luminescence, SAH detection, recombinant enzyme; measured here: PNMT max response; stronger effect = lower value
# [10] = molecular target: Calcium and integrin-binding protein 1 (Homo sapiens) (UniProt Q99828); experiment: Primary qHTS for Identification of Calcium Integrin Binding Protein 1 (CIB1) Competitor (AID 1508620);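 note: GST tagged CIB1 binding a fluorescein labelled alphaIIb integrin peptide tracer; top concentration of the series differs between compounds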
# In short: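 CIB1-GST (1 uM final) and compound incubated 15 min at room temperature before adding FITC-alphaIIb peptide tracer (100 nM final). Competition for binding read by fluorescence polarization (ex 480, em 540) after another 15 min at room temperature.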
# [11] = molecular target: Cytochrome P450 1A2 (Homo sapiens) (UniProt P05177); experiment: p450-cyp1a2 (AID 410; calls by dose curve; note: potency is the fitted concentration of half-maximal effect)
# In short: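 Luminescent demethylation readout: Luciferin-ME (100uM, equal to Km) turned over by 20nM CYP1A2 for 60 min at room temperature after NADPH regeneration addition, following 10 min compound preincubation. Normalization used 57 uM furafylline as full inhibition.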
# [12] = molecular target: Glucocorticoid receptor (Homo sapiens) (UniProt P04150); experiment: GR-GFP Redistribution (AID 450;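 active = compounds whose dose series gives a full or clear partial fitted curve of increased nuclear translocation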; note: potency is the fitted concentration of half-maximal effect); settings: U2OS GR-GFP nuclear translocation, laser cytometry, 2 h
# [13] = molecular target: Glucocorticoid receptor (Homo sapiens) (UniProt P04150); experiment: GR-EFC Redistribution (AID 451; calls by dose curve; note: potency is the fitted concentration of half-maximal effect); settings: CHO-K1 GR-EFC translocation, beta-gal luminescence, 2 h
# In short: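 Translocation of GR-ED fusion to nuclear EA restores b-gal, read by luminescence after 1 h room-temperature detection. Engineered CHO-K1 biosensor cells, 1,000/well, exposed 2 h at 37 C to titrations up to 46 uM final.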
# [14] = molecular target: Mitogen-activated protein kinase 10 (Mus musculus) (UniProt Q61831); experiment: JNK3 AlphaScreen Assay (AID 530; active = well fitted curve in either direction with a large enough effect, not every such curve was filed as active;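 note: kinase came from lysate of stimulated human HepG2 cells; signal reports phosphorylation of biotinylated GST-cJun 1-79 at Ser73 with 10 µM ATP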)
# In short: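 qHTS titrations with 15 min compound pre-incubation before adding ATP (10 uM final). Read-out: AlphaScreen of Ser73-phosphorylated biotin-GST-cJun using HepG2 lysate JNK3 activated by IL-1β and TNFα.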
# [15] = molecular target: 3',5'-cyclic-AMP phosphodiesterase 4B (Homo sapiens) (UniProt Q07343); experiment: qHTS Assay for Inhibitors of PDE-IV (AID 607; active = well fitted activation curve with a large enough effect in the main read-out, with a control signal flat, not every such curve was filed as active)
# In short: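 The readout is membrane depolarisation from a cAMP-sensing CNG channel, detected with a potential dye at ex 535/em 590. Cells were HEK293-derived (endogenous PDE-IV) at 1000 cells/well, titrated up to 22.9 uM final.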
# [16] = molecular target: Cytochrome P450 2C9 (Homo sapiens) (UniProt P11712); experiment: qHTS Assay for Inhibitors and Substrates of Cytochrome P450 2C9 (AID 883); note: potency is the fitted concentration of half-maximal effect; nearly all actives have a fitted effect of over 60% in size
# In short: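 Turnover of Luciferin-H (100uM, KM) by 10nM human CYP2C9 was measured over 60 min at 37C with NADPH regeneration; inhibitors and some substrates reduce luminescence. Data normalized to sulphaphenazole 57uM.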
# [17] = molecular target: Cytochrome P450 3A4 (Homo sapiens) (UniProt P08684); experiment: qHTS Assay for Activators of Cytochrome P450 3A4 (AID 885); note: nearly all actives have a fitted effect of over 65% in size
# In short: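 Activators are scored by enhanced luminescence from CYP3A4 conversion of luciferin-PPXE (25uM, equal to KM) to luciferin, after 60 min at RT with an NADPH-regenerating system.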
# [18] = molecular target: Cytochrome P450 2C19 (Homo sapiens) (UniProt P33261); experiment: qHTS Assay for Inhibitors and Substrates of Cytochrome P450 2C19 (AID 899); note: potency is the fitted concentration of half-maximal effect; nearly all actives have a fitted effect of over 60% in size
# In short: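 Reactions contain 5nM enzyme, 10uM Luciferin-H EGE (KM) and 50mM KPO4; compound preincubates 10 min at 37C, NADPH regeneration starts turnover for 60 min. Luminescence after detection reagent gives activity.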
# [19] = molecular target: DNA dC->dU-editing enzyme APOBEC-3G (Homo sapiens) (UniProt Q9HC16); experiment: qHTS for inhibitors of Vif-A3G interactions: Validation (AID 588379)
# In short: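 Yellow fluorescence (Ex 488, Em 500-530) of Vif-coexpressing HeLa A3G-eYFP cells, scanned by Acumen cytometer, reports blocked A3G degradation. Cells plated at 700/well overnight at 37 deg C before compound addition, then a further overnight compound incubation at 37 deg C.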
# [20] = tested on: Zika virus NS2B-NS3 protease; experiment: Primary screen GU AMC qHTS for Zika virus inhibitors (AID 1347154); note: nearly all actives have a fitted effect of over 70% in size
# In short: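 Fluorogenic AMC-substrate cleavage by noncovalent NS2B-NS3 protease complex (25 nM, pH 8.0 Tris buffer with Tween 20) followed for 15 minutes at room temperature (~20% conversion). Percent inhibition from ex340/em450 signal change, fitted by 4-parameter Hill equation.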
# [21] = Primary qHTS for small molecule stabilizers of the endoplasmic reticulum resident proteome: Secreted ER Calcium Modulated Protein (SERCaMP) assay (AID 1508630)
# In short: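 The SH-SY5Y reporter protocol was run at 3 concentrations up to 38.3 uM (primary) or 11 concentrations (follow-up): 16 h compound, 100 nM thapsigargin for 4 h, then extracellular luciferase luminescence.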
# [22] = qHTS to identify inhibitors of the type 1 interferon - major histocompatibility complex class I in skeletal muscle: primary screen against the NCATS Mechanism Interrogation Plate v5.0 (MIPE) Libary (AID 1347411); note: nearly all actives have a fitted effect of over 65% in size
# In short: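 Luminescence from CRISPR HiBit-tagged endogenous HLA-B in human myoblasts reported MHC class I level after 24 h of IFN-beta (4 ng/ml) plus compound. Compounds ran as 11-point 1:3 series, top 46 uM final.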
# [23] = molecular target: Phospholipid hydroperoxide glutathione peroxidase GPX4 (Homo sapiens) (UniProt P36969); experiment: Primary qHTS Assay for Inhibitors of Recombinant Selenoprotein Glutathione Peroxidase 4 (GPX4) (AID 1845192); settings: outcome: dose series up to 50 µM unless noted
# In short: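 NADPH consumption followed by fluorescence at 340/450 nm, t=0 and after 15 min at room temperature. Reaction started with cumene hydroperoxide (0.5 mM final) after 30 min compound–GPX4 preincubation; final 200 nM GPX4, 100 nM GR, 1 mM GSH, 0.5 mM NADPH.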
# [24] = qHTS drug screen for cell cycle checkpoint inhibitors in PARPi-resistant BRCA-mutant ovarian cancer cell lines. (AID 1963452; calls by dose curve); settings: PEO1/OlaR viability, CellTiter-Glo luminescence, 96 h, stronger effect = lower value
# In short: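 PEO1, PEO4 and PEO1/OlaR ovarian cancer cells, 600 per well, exposed 96 h at 37C to a dilution series. Viability read by CellTiter-Glo luminescence, normalized to DMSO and empty wells; activity summarized as Z-AUC.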
# Sequence of Glutathione peroxidase 1 (Homo sapiens) (P07203 whole entry, looked up): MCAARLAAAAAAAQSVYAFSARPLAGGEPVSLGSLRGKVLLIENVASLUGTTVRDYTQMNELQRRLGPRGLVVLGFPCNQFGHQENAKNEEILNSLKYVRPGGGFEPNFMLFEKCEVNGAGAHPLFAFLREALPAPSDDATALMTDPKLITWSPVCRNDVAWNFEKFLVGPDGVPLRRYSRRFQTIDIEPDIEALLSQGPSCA
# Sequence of Calcium and integrin-binding protein 1 (Homo sapiens) (Q99828 whole entry, looked up): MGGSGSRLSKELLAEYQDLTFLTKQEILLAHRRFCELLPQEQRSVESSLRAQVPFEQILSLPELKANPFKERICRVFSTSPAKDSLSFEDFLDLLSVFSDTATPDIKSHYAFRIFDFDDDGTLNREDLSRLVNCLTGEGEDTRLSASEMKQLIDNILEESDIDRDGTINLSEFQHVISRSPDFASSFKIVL
# Sequence of Phenylethanolamine N-methyltransferase (Homo sapiens) (P11086 whole entry, looked up): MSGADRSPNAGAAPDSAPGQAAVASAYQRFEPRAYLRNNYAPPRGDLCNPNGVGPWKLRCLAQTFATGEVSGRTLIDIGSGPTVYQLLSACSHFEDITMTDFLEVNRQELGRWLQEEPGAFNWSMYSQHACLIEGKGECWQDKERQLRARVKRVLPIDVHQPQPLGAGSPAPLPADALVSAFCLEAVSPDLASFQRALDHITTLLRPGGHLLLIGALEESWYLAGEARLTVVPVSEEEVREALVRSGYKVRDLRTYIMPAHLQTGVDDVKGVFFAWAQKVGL
# Sequence of Glucocorticoid receptor (Homo sapiens) (P04150 whole entry, looked up, the tested form may be a part): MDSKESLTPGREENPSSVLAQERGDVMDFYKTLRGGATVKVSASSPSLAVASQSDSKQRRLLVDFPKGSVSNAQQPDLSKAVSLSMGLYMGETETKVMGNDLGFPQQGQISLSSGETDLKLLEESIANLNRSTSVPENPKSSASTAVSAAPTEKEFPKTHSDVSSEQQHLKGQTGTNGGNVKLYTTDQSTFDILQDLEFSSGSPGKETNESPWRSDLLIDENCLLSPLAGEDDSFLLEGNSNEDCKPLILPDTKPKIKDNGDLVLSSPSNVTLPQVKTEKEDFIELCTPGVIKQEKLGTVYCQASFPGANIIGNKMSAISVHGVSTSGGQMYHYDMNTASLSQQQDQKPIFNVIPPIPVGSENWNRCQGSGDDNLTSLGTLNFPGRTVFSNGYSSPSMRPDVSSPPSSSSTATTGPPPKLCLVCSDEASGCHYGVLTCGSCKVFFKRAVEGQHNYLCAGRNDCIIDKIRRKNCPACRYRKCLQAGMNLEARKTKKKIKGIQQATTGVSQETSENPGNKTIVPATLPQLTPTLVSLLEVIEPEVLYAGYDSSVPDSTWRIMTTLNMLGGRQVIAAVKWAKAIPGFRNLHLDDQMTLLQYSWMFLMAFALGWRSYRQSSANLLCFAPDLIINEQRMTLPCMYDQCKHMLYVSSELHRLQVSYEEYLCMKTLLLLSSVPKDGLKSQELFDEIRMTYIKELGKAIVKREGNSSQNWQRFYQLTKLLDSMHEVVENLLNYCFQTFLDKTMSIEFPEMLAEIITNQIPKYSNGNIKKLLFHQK
# Sequence of Nicotinamide N-methyltransferase (Homo sapiens) (P40261 whole entry, looked up): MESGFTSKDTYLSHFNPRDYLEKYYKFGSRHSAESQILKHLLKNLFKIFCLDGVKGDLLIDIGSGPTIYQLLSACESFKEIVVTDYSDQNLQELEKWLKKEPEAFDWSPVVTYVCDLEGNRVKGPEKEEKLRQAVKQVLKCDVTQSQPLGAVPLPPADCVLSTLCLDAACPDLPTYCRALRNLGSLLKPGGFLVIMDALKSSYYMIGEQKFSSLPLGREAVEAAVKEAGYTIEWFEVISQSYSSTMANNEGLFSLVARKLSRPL
# Sequence of Catechol O-methyltransferase (Homo sapiens) (P21964 whole entry, looked up): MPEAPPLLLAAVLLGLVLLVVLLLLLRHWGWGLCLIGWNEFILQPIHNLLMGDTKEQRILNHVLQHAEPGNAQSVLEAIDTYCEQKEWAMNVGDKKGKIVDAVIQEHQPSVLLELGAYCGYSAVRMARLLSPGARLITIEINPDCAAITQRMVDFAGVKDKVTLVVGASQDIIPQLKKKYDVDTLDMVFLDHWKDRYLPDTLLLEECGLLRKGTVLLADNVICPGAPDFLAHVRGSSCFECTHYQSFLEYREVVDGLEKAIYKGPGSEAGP
# Sequence of Cytochrome P450 2C9 (Homo sapiens) (P11712 whole entry, looked up): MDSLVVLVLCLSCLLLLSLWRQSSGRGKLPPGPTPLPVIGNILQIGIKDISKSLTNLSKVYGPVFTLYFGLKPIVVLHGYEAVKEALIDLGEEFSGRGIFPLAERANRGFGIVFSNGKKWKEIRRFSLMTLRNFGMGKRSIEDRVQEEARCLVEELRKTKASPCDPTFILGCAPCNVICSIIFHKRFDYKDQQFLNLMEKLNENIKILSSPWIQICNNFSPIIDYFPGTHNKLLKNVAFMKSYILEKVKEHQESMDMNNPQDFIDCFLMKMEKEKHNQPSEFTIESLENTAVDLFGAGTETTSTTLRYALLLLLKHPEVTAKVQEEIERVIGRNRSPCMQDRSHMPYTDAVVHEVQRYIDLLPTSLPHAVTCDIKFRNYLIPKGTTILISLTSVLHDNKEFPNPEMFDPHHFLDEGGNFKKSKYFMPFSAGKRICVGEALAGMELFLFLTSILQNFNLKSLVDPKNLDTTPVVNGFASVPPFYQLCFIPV
# Sequence of Cytochrome P450 2C19 (Homo sapiens) (P33261 whole entry, looked up): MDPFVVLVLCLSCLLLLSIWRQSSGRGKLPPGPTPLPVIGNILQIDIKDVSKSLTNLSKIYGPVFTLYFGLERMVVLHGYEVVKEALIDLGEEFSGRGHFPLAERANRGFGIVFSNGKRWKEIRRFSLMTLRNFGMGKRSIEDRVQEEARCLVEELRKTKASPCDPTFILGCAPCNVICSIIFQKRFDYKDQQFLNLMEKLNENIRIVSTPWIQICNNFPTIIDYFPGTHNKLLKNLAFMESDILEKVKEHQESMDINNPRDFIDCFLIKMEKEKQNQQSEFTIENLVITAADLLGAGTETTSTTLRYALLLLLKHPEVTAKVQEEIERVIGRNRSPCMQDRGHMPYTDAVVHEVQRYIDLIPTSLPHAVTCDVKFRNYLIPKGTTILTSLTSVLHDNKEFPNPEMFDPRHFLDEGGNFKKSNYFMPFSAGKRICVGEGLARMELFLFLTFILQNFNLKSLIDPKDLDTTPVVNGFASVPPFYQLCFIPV
# Sequence of Cytochrome P450 3A4 (Homo sapiens) (P08684 whole entry, looked up): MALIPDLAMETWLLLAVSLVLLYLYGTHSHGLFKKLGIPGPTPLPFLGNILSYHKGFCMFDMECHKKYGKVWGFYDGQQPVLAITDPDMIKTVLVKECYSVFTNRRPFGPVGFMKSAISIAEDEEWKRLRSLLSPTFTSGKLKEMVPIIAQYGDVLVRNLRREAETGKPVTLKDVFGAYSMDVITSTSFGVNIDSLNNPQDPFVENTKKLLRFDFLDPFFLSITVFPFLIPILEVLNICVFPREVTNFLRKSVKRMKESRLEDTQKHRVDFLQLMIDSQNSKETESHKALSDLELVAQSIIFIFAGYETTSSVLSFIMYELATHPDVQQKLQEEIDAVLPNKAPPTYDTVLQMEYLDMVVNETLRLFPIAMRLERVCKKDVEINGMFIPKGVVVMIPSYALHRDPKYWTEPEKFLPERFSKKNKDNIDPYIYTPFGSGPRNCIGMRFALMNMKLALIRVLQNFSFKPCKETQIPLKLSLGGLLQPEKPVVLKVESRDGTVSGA
# Sequence of 3',5'-cyclic-AMP phosphodiesterase 4B (Homo sapiens) (Q07343 whole entry, looked up): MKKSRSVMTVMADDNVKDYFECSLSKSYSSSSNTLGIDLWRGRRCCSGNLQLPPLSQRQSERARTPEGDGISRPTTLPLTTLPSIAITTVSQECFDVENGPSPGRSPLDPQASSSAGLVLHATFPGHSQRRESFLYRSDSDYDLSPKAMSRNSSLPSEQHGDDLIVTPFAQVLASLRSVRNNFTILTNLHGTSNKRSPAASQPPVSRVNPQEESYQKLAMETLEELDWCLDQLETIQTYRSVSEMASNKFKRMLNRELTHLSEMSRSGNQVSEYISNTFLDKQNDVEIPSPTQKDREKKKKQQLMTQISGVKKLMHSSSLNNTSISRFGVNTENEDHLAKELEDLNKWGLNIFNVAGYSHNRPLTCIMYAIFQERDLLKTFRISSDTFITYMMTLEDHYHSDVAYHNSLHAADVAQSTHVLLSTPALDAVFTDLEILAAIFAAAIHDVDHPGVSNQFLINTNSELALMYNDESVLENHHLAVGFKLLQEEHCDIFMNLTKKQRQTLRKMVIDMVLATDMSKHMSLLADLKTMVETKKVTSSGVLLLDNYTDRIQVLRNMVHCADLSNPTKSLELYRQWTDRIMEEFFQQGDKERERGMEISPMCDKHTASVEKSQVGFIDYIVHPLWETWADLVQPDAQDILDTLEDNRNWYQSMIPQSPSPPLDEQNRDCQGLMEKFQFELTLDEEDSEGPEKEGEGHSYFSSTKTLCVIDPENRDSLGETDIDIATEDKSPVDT
# Sequence of Phospholipid hydroperoxide glutathione peroxidase GPX4 (Homo sapiens) (P36969 whole entry, looked up): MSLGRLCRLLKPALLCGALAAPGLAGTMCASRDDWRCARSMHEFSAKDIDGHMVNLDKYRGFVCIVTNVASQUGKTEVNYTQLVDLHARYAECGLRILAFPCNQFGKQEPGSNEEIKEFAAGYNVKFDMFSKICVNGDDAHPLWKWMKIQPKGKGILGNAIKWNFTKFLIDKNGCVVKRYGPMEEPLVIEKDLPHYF
# Sequence of DNA dC->dU-editing enzyme APOBEC-3G (Homo sapiens) (Q9HC16 whole entry, looked up): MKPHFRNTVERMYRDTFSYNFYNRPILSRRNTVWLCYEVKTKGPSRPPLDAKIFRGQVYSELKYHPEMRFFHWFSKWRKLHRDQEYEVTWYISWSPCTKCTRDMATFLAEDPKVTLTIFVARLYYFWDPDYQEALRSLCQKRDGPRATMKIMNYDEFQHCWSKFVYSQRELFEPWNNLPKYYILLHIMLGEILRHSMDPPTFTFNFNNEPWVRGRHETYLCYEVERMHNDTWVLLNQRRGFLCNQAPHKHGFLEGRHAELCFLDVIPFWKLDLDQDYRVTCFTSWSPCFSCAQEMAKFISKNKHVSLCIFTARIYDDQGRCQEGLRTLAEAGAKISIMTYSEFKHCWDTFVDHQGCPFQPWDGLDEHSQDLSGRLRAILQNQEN
smiles,measurement,setting,value
C[n+]1cc(NC(=O)c2cccc(C(=O)Nc3cc4ccccc4[n+](C)c3)n2)cc2ccccc21,Potency,[1],16.4 µM (active)
same,Potency,[2],inactive
same,Potency,[3],inactive
same,Potency,[4],inactive
Cc1cc(-c2nc(C(=O)Nc3cn(C4CCOCC4)nc3C(N)=O)co2)ccn1,Potency,[1],16.4 µM (active)
same,Potency,[5],9.2 µM (active)
same,Potency,[3],16.4 µM (active)
same,Potency,[4],inactive
O=C1NC(=O)/C(=C\c2ccc3c(c2)OC(F)(F)O3)S1,Potency,[2],inactive
same,activity,[6],-3.87%
same,"activity change, negative = inhibition",[7],-2.97%
same,activity,[8],-7.77%
same,activity,[9],-2.73%
CC/C(=C(/CC)c1ccc(O)c(CN(CC)CC)c1)c1ccc(O)c(CN(CC)CC)c1,Potency,[2],14.6 µM (active)
same,Potency,[5],9.2 µM (active)
same,Potency,[3],16.4 µM (active)
same,Potency,[4],inactive
Cc1ccc(NS(=O)(=O)c2cc3c(cc2N[C@@H](C)CO)NC(=O)CC3)cc1C,Potency,[2],inactive
same,outcome,[10],inactive
CC(C)n1nc(Cc2cccc3ccccc23)c2c(N)ncnc21,Potency,[2],18.4 µM (active)
same,outcome,[10],inactive
same,activity,[6],-11.5%
same,"activity change, negative = inhibition",[7],-6.43%
same,activity,[8],-28.9%
same,activity,[9],-57.3%
same,Potency,[4],inactive
Nc1[nH]nc2nc3ccccc3nc12,Potency,[11],316 nM (active)
same,Potency,[12],> 46 µM (inactive)
same,Potency,[13],> 46 µM (inactive)
same,Potency,[14],inactive
same,Potency,[15],inactive
same,Potency,[16],2 µM (active)
same,Potency,[17],inactive
same,Potency,[18],631 nM (active)
same,Potency,[19],inactive
same,Potency,[2],inactive
same,Potency,[20],inactive
same,Potency,[21],inactive
same,Potency,[5],inactive
same,Potency,[3],inactive
same,Potency,[4],inactive
CCCCCCCCCCC(O)C1C=CC2C(=O)N(c3ccccc3)C(=O)C2N1Nc1ccc([N+](=O)[O-])cc1 (centres undefined),Potency,[2],inactive
same,Potency,[4],inactive
Cc1ccc2cc(-c3c(C)ccc(C(=O)c4c(-c5ccccc5)n(C)n(-c5ccccc5)c4=O)c3N)ccc2n1,Potency,[2],16.4 µM (active)
same,Potency,[22],inactive
same,Potency,[4],inactive
COc1c(-c2ccc3cc(NS(C)(=O)=O)ccc3c2)cc(-n2ccc(=O)[nH]c2=O)cc1C(C)(C)C,Potency,[2],inactive
same,Potency,[4],inactive
same,Potency,[23],3.98 µM (active)
O=c1cc(-c2ccc(O)cc2)oc2cc(OC3OC(CO)C(O)C(O)C3O)c(C3OC(CO)C(O)C(O)C3O)c(O)c12 (centres undefined),Potency,[2],inactive
same,Potency,[5],inactive
same,Potency,[3],inactive
same,Potency,[4],inactive
COc1cc(/C=C\c2ccc(O)cc2)cc(OC)c1,Potency,[2],inactive
same,Potency,[5],6.51 µM (active)
same,Potency,[4],inactive
CNc1ncc2cc(-c3cc(NC(=O)NCCC(C)(C)C)c(F)cc3C)c(C)nc2n1,Potency,[2],4.61 µM (active)
same,Potency,[22],inactive
same,Potency,[5],0.417 µM (active)
same,Potency,[3],0.59 µM (active)
same,Potency,[4],inactive
same,Z-AUC,[24],-1.04 (inactive)
same,Z-AUC,[24]; measured here: PEO1 parental Z-AUC,-0.267
same,Z-AUC,[24]; measured here: PEO4 Z-AUC,-0.215
